Source: PubChem BioAssay (NCI)
The panel holds about 83,000 compounds, 20% with a hit somewhere; the sample as a whole holds those more often.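 Single-dose data. Exposure time 48 hours. Values below 10 considered active.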 Calls of active or inactive are those of the source.

Assays:
Experiment in all cases: NCI-60 one-dose screen, 48 h (100 = growth as untreated, 0 = no growth, -100 = all killed)
Conditions in all cases: 10 µM unless noted
DU-145 prostate = tested on: DU-145 prostate
K-562 leukemia = tested on: K-562 leukemia
MALME-3M melanoma = tested on: MALME-3M melanoma
MDA-MB-231 breast = tested on: MDA-MB-231 breast
RXF 393 renal = tested on: RXF 393 renal
SF-268 CNS = tested on: SF-268 CNS
SF-295 CNS = tested on: SF-295 CNS
SF-539 CNS = tested on: SF-539 CNS
UACC-257 melanoma = tested on: UACC-257 melanoma
M14 melanoma = tested on: M14 melanoma

Measured: growth

COC(=O)/C=C1\SC(=Nc2ccc(C(F)(F)F)cc2)N(CCc2c[nH]c3ccccc23)C1=O
active: DU-145 prostate -65.4% | K-562 leukemia -0.591% | MALME-3M melanoma -89.6% | MDA-MB-231 breast -63.7% | RXF 393 renal -70.2% | SF-268 CNS -3.91% | SF-295 CNS -81.4% | SF-539 CNS -91.2% | UACC-257 melanoma -50.3% | M14 melanoma -45.6%

C[C@H](Oc1cc(-c2cnn(C3CCNCC3)c2)cnc1N)c1c(Cl)ccc(F)c1Cl
active: K-562 leukemia 5.27% | MALME-3M melanoma -38% | UACC-257 melanoma -45% | M14 melanoma -51.9%
inactive: DU-145 prostate 77.8% | MDA-MB-231 breast 52.2% | RXF 393 renal 31.6% | SF-268 CNS 59% | SF-295 CNS 49.7% | SF-539 CNS 68.3%

COC(=O)/C=C1\SC(=Nc2cccc(OC)c2)N(CCc2c[nH]c3ccccc23)C1=O
inactive: DU-145 prostate 69.3% | K-562 leukemia 40.8% | MALME-3M melanoma 80.5% | MDA-MB-231 breast 66.1% | RXF 393 renal 49.2% | SF-268 CNS 82.8% | SF-295 CNS 61.9% | SF-539 CNS 83.4% | UACC-257 melanoma 61.7% | M14 melanoma 64.9%

Cc1ccc2nc3nc4ccc[nH]c4cc3c2c1
inactive: DU-145 prostate 108% | K-562 leukemia 111% | MALME-3M melanoma 101% | MDA-MB-231 breast 70.3% | RXF 393 renal 99.6% | SF-268 CNS 94.1% | SF-295 CNS 113% | SF-539 CNS 83.5% | UACC-257 melanoma 119% | M14 melanoma 110%

CN(C)CCCn1c2c(c3cc(-c4ccco4)ccc3c1=O)C(=O)c1ccccc1-2
active: K-562 leukemia -75.1%
inactive: DU-145 prostate 66.8% | MALME-3M melanoma 113% | MDA-MB-231 breast 53.3% | RXF 393 renal 75.5% | SF-268 CNS 72.3% | SF-295 CNS 82.6% | SF-539 CNS 63.9% | UACC-257 melanoma 102% | M14 melanoma 81.2%

C#C[C@@]1(O)[C@@H](CO)O[C@@H](n2cnc3c(-c4ccccc4)ncnc32)[C@@H]1O
inactive: DU-145 prostate 109% | K-562 leukemia 105% | MALME-3M melanoma 103% | MDA-MB-231 breast 126% | RXF 393 renal 122% | SF-268 CNS 99% | SF-295 CNS 97.7% | SF-539 CNS 108% | UACC-257 melanoma 117% | M14 melanoma 97.8%

CC(C)CSc1nc(Nc2ccccc2)c(C#N)c(-c2ccc(F)cc2)n1
active: MALME-3M melanoma -5.57% | MDA-MB-231 breast -3.62% | RXF 393 renal 2.42%
inactive: DU-145 prostate 75.9% | K-562 leukemia 50.7% | SF-268 CNS 37.7% | SF-295 CNS 16.2% | SF-539 CNS 22.4% | UACC-257 melanoma 66.2% | M14 melanoma 31.6%

CSc1nc(-c2cccs2)c2c(N)[nH]nc2n1
inactive: DU-145 prostate 107% | K-562 leukemia 88.4% | MALME-3M melanoma 121% | MDA-MB-231 breast 97.9% | RXF 393 renal 114% | SF-268 CNS 105% | SF-295 CNS 102% | SF-539 CNS 93% | UACC-257 melanoma 114% | M14 melanoma 126%
